This is part of a sample that, as a whole, favours compounds with a hit. Of some 83,000 tested, about 20% had one in any assay.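 Single-dose data. Exposure time 48 hours. Values below 10 considered active.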 Unmarked numbers belong to inactive results. Activity calls are given as the source filed them.

This test concerns HL-60(TB) leukemia. The test can be described thus: NCI-60 one-dose screen, 48 h (100 = growth as untreated, 0 = no growth, -100 = all killed). Particulars: 10 µM unless noted.
Consider `COc1ccc(CN2CCc3c(Cl)nc(N)nc3C2=O)c(OC)c1`, for which the growth was 12.3% [100 µM]. To `COc1cc(C(C)(C)C)cc(OC)c1C(O)(c1c(OC)cc(C(C)(C)C)cc1OC)c1c(OC)cc(C(C)(C)C)cc1OC` belongs -63.7% (active). To `CC(NC(=O)Oc1cccc2ccccc12)c1ccccc1` (configuration not stated) belongs 44.8%. To `O=C(Nc1cccc(-n2cc(-c3ccncc3)c(-c3ccc(O)c(Cl)c3)n2)c1)Nc1ccc(Cl)c(C(F)(F)F)c1` belongs -2.7% (active). On to `CC(C)(CNC1CCCCC1)OC(=O)c1ccccc1`, for which the growth was 95.3%. Take `COc1cc2cc(NCc3ccc(OC(F)F)cc3)nc(C)c2cc1OC`: the growth is 38.7%. To `O=C1/C(=C/c2ccc(C(F)(F)F)cc2)COc2ccc(O)c(O)c21` belongs -26.1% (active); to `C=C1c2c(C)nn(-c3ccc(O)cc3)c2N(C)C23C[C@@H]1C1(C)c4c(C)nn(-c5ccc(O)cc5)c4N(C)C(C)(C[C@H]12)C3` (some centres not stated), 4.76% (active).

Consider `COc1ccc(/C(C)=C(\c2ccc(Cl)cc2)c2ccc(OCCN3CCCC3)cc2)cc1`, for which the growth is 37.9%.

For `C1=C(c2ccccc2)C(c2ccc(OCCN3CCCCC3)cc2)Oc2ccccc21` (configuration not stated), the growth is 62.7%.

As for `Nc1c(C(=O)Nc2ccccn2)sc2nc3c(cc12)CCCCC3`, the growth was -9.45% (active). To `Cn1c(=O)c(S(=O)(=O)c2ccccc2)cc2ccc3c(cnn3-c3ccc(Cl)cc3)c21` belongs 90.2%. As for `Cn1cc(-c2csc(-c3cn(C)c4ncccc34)n2)c2cccnc21`, the figure is 95.2%; as for `Brc1cccc(-c2cc(-c3ccc4c(c3)OCCO4)[nH]n2)c1`, 12.3% [25 µM].

For the compound `CCCCCc1c(C)[nH]c(/C=C2\N=C(c3ccc[nH]3)C=C2Oc2ccc(Cl)cc2)c1C`, the growth was -40.3% [100 µM] (active). To `C=CN(C(=O)N1CCN(c2cc3c(cc2F)c(=O)c(C(=O)O)cn3C2CC2)CC1)c1nc(-c2ccc(Cl)cc2)cs1` belongs 10.7%; to `CN(C)c1nc(N)nc(Cn2c(-c3nonc3N)nc3ccccc32)n1`, 94.2%; to `CSc1nnc(C2=CC(=O)c3ccccc3C2=O)n1-c1ccccc1`, 4.64% (active).

Regarding `COc1ccc(Cc2cc(-c3ccccc3C)n[nH]c2=O)cc1`, the growth is 92.4%. To `COc1cc(C(=O)c2c(N)ncn2-c2ccccc2)cc(OC)c1OC` belongs 77.5%; to `C[C@H]1C=C(C[C@@H](O)CCCCCCCCCC[C@@H](O)[C@H]2CCC(=O)O2)C(=O)O1`, 102%. As for `COc1ccc(C(O)c2cc3c(N)c(C(=O)Nc4cccc(Br)c4C)sc3nc2C)cc1` (configuration not stated), the figure is -41% (active); as for `O=S(=O)(NCCNc1cc(-c2c(-c3cccc(O)c3)nc3sccn23)ccn1)c1ccc(Cl)cc1`, 84.3%; as for `COc1ccc2c(c1)C/C(=C\c1cc(-c3cc(OC)c(OC)c(OC)c3)n[nH]1)C2=O`, 79%. To `CCOC(=O)c1nc(Nc2cc(C)[nH]n2)c2ccccc2n1` belongs 106%; to `CC1(COc2ccc3c(c2)ncn3-c2ccc3cccc(N4CCC(N)CC4)c3n2)COC1`, -46.9% (active). Regarding `CCSCC1CC(O)(c2ccccc2)C(c2ccccc2)C(c2ccc(F)cc2)O1` (configuration not stated), the growth is -12.5% (active).

The values above are taken from PubChem BioAssay (NCI).
